The text below walks through data of PubChem BioAssay (NCI).

Molecules are shown by their SMILES. This is part of a sample that, as a whole, favours compounds with a hit. Of some 83,000 tested, about 20% had one in any assay.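 Testing used 96-well plates and a 48-hour single-concentration exposure. Example: -40 means 40% of the starting cells died.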 A number with no mark means an inactive call. Active and inactive are the calls of the source. How the source made its calls: active means growth percent below 10; inactive means the rest.

Some test systems named below: DU-145 prostate; K-562 leukemia; MALME-3M melanoma; MDA-MB-231 breast; RXF 393 renal; SF-268 CNS; SF-295 CNS; SF-539 CNS; UACC-257 melanoma; M14 melanoma; HCT-15 colon; HT29 colon; SNB-75 CNS; SNB-19 CNS; U251 CNS; PC-3 prostate; SK-MEL-5 melanoma; LOX IMVI melanoma; SK-MEL-28 melanoma; UACC-62 melanoma.
Test in all cases: NCI-60 one-dose screen, 48 h (100 = growth as untreated, 0 = no growth, -100 = all killed)
Common to all, as to conditions: 10 µM unless noted

For `COc1cc(NC(=O)Nc2cccc(-c3cc(=O)c4c(OC)c(OC)c(OC)cc4o3)c2)cc(OC)c1OC`, the growth is 39.2% in the assay with DU-145 prostate; 40% in the assay with K-562 leukemia; 52.6% with MALME-3M melanoma; 47.3% with MDA-MB-231 breast; 15.2% in the assay on RXF 393 renal; 49.4% with SF-268 CNS. Also, the growth in the assay with SF-295 CNS is 47.1%; in the assay on SF-539 CNS, 47.9%; with UACC-257 melanoma, 74.1%; in the assay with M14 melanoma, 55.3%; with HCT-15 colon it was 32.7%; in the assay with HT29 colon, 46%. In addition, the growth in the assay on SNB-75 CNS is -0.583% (active); in the assay on SNB-19 CNS, 46.9%; in the assay with U251 CNS, 27.5%; with PC-3 prostate, 44.8%; in the assay on SK-MEL-5 melanoma, 43%; in the assay on LOX IMVI melanoma, 24.7%. The growth in the assay on SK-MEL-28 melanoma was 53.5%.

For `Oc1[nH]c2ccc(Cl)cc2c1N=Nc1nc(N=Nc2c(O)[nH]c3ccc(Cl)cc23)nc(N2CCCCC2)n1`, the growth in the assay on DU-145 prostate was 68%; in the assay on K-562 leukemia it was 39.3%; with MALME-3M melanoma, 58.8%; in the assay with MDA-MB-231 breast it was 64.5%; in the assay on RXF 393 renal, 86.8%; in the assay on SF-268 CNS, 54.5%. The growth with SF-295 CNS was 24.3%; with SF-539 CNS, 79.5%; in the assay on UACC-257 melanoma, 105%; in the assay on M14 melanoma it was 81.1%; in the assay with HCT-15 colon it was 88.4%; with HT29 colon, 39.3%. Also, the growth was 95.3% with SNB-75 CNS; 42.1% in the assay on SNB-19 CNS; 19.8% with U251 CNS; 19.5% with PC-3 prostate; 87% in the assay with SK-MEL-5 melanoma; 24.6% in the assay on LOX IMVI melanoma. The growth in the assay on SK-MEL-28 melanoma was 97.5%.

On to `O=C1/C(=C/c2cc(F)cc(F)c2)Cc2cc3c(cc21)OCO3`, for which the growth was 54.4% in the assay with DU-145 prostate; 18.4% in the assay on K-562 leukemia; 37.9% with MALME-3M melanoma; 40.5% in the assay with MDA-MB-231 breast; 29% with RXF 393 renal; 64.7% in the assay on SF-268 CNS. In addition, the growth with SF-295 CNS is 35.6%; with SF-539 CNS, 33.1%; in the assay on UACC-257 melanoma, 73.6%; in the assay with M14 melanoma it was 20.2%; in the assay with HCT-15 colon it was 27.2%; in the assay with HT29 colon it was 22.1%. Also, the growth in the assay with SNB-75 CNS was 6.56% (active); in the assay with SNB-19 CNS, 49.7%; with U251 CNS, 43.4%; with PC-3 prostate, 25.3%; with SK-MEL-5 melanoma, 23.6%; with LOX IMVI melanoma, 38.5%. In addition, the growth in the assay on SK-MEL-28 melanoma was 57.8%.

Consider `CC1=C(C)C(=O)C(Nc2ccc(C)cc2)=C(Br)C1=O`, for which the growth in the assay with DU-145 prostate was 106%; with K-562 leukemia it was -21.3% (active); in the assay on MALME-3M melanoma it was 112%; with MDA-MB-231 breast, 70.1%; in the assay on RXF 393 renal it was 97.7%; in the assay with SF-268 CNS, 97.3%. For the same compound, the growth was 98.1% in the assay with SF-295 CNS; 100% with SF-539 CNS; 93.8% in the assay on UACC-257 melanoma; 106% with M14 melanoma; 95.9% in the assay with HCT-15 colon; 108% with HT29 colon. For the same compound, the growth in the assay with SNB-75 CNS was 89%; in the assay on SNB-19 CNS it was 101%; with U251 CNS, 104%; in the assay on PC-3 prostate it was 87.8%; in the assay with SK-MEL-5 melanoma, 94%; with UACC-62 melanoma it was 92.2%. In addition, the growth in the assay on SK-MEL-28 melanoma is 112%.

Consider `CCOC(=O)c1c(NC(=O)c2ccc(C(F)(F)F)cc2)sc2c(CN3CCN(C)CC3)c(O)ccc12`, for which the growth in the assay with DU-145 prostate is -39.1% (active); in the assay with K-562 leukemia, -57.5% (active); in the assay on MALME-3M melanoma, -56.9% (active); in the assay on MDA-MB-231 breast it was -43.3% (active); in the assay on RXF 393 renal it was -86% (active); with SF-268 CNS, -49.5% (active). For the same compound, the growth was -58% (active) in the assay with SF-295 CNS; -89.7% (active) in the assay on SF-539 CNS; -13.5% (active) with UACC-257 melanoma; -26.1% (active) in the assay on M14 melanoma; -72.9% (active) with HCT-15 colon; -52.1% (active) with HT29 colon. In addition, the growth in the assay on SNB-75 CNS was 63.8%; in the assay on SNB-19 CNS it was -27.3% (active); with U251 CNS, -88% (active); with PC-3 prostate, -79% (active); in the assay with SK-MEL-5 melanoma it was 64.4%; with UACC-62 melanoma it was 28.8%. Besides, the growth in the assay with SK-MEL-28 melanoma is -82.3% (active).

Regarding `CC(=O)Nc1nc(C)c(-c2csc(Nc3ccccc3)n2)s1`, the growth with DU-145 prostate was 30%; with K-562 leukemia, 24.8%; in the assay on MALME-3M melanoma it was 13%; in the assay on MDA-MB-231 breast, 33%; in the assay with RXF 393 renal, 6.02% (active); in the assay with SF-268 CNS, 46.7%. The growth in the assay with SF-295 CNS was 11.9%; in the assay on SF-539 CNS it was 15.9%; in the assay on UACC-257 melanoma, 50.7%; with M14 melanoma, 35.3%; in the assay on HCT-15 colon it was 16.4%; in the assay with HT29 colon it was 28.7%. Also, the growth with SNB-75 CNS is 38.3%; in the assay on SNB-19 CNS, 35.8%; in the assay with U251 CNS it was 40.8%; in the assay with PC-3 prostate, 31.8%; with SK-MEL-5 melanoma it was 9.06% (active); in the assay with UACC-62 melanoma, 21.4%. Also, the growth in the assay on SK-MEL-28 melanoma was 38.1%.

Consider `CN1CCN(c2ccc(C(=O)/C=C/c3cc(F)cc(C(F)(F)F)c3)cc2)CC1`, for which the growth in the assay with DU-145 prostate is 49.6%; with K-562 leukemia it was 11.1%; with MALME-3M melanoma it was 91.7%; in the assay on MDA-MB-231 breast, 72.9%; with RXF 393 renal, 70.5%; in the assay on SF-268 CNS, 82.8%. Besides, the growth was 88.6% with SF-295 CNS; 59.5% in the assay with SF-539 CNS; 91.1% in the assay with UACC-257 melanoma; 92.2% with M14 melanoma; 27.5% in the assay on HCT-15 colon; 15.9% in the assay with HT29 colon. In addition, the growth with SNB-75 CNS is 59.9%; in the assay on SNB-19 CNS it was 81.7%; in the assay on U251 CNS it was 51.4%; in the assay on PC-3 prostate, 60.2%; in the assay on SK-MEL-5 melanoma it was 71.3%; with LOX IMVI melanoma, 7.73% (active). Moreover, in the assay with SK-MEL-28 melanoma, the growth was 96.3%.

On to `O=C(Nc1ccc(N=Cc2c(O)[nH]c3ccccc23)cc1)Nc1ccc(S(=O)(=O)Nc2ncccn2)cc1`, for which the growth was 110% with DU-145 prostate; 98% with K-562 leukemia; 112% in the assay on MALME-3M melanoma; 107% with MDA-MB-231 breast; 122% with RXF 393 renal; 109% in the assay with SF-268 CNS. Moreover, the growth in the assay with SF-295 CNS is 101%; with SF-539 CNS it was 105%; in the assay on UACC-257 melanoma it was 103%; in the assay on M14 melanoma it was 104%; in the assay on HCT-15 colon, 97.4%; with HT29 colon, 104%. Further, the growth in the assay with SNB-75 CNS is 99%; in the assay with SNB-19 CNS, 101%; with U251 CNS it was 103%; in the assay on PC-3 prostate it was 94.1%; with SK-MEL-5 melanoma, 100%; in the assay on LOX IMVI melanoma, 101%. Further, the growth in the assay with SK-MEL-28 melanoma is 120%.
